Source: PubChem (National Center for Advancing Translational Sciences (NCATS))
HP1b chromo inh: HP1-beta chromodomain-methylated histone interaction inhibition; P83916; AlphaScreen HP1-beta / biotin-H3K9me3 peptide binding; 0.56% of 390,000 active; Potency, µM (highest dose often 114 µM), inactives show at the top dose activity change, negative = inhibition, most hits filed as inhibitors; further: nearly all actives have a fitted effect of over 70% in size
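AlphaScreen: HP1-beta (50 nM) preformed 30 min with biotin-H3(1-18)K9me3 peptide (50 nM) in PBS pH 7.4, 0.01% Tween-20. Compound added for 30 min at RT, then streptavidin donor/nickel chelate acceptor beads (10 ug/mL) for 30 min.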
Sfp inh: blocks B. subtilis Sfp PPTase activity; Q9F4F7; Biochemical Sfp PPTase activity, qHTS; Potency, µM, inactives show largest response in the series, negative = inhibition, actives largely listed as inhibitors; 3.5% of 310,000 active;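 further: the enzyme is Sfp with the accession as filed and its product quenches rhodamine fluorescence; 0% = enzyme reaction without inhibitor and -100% = no enzyme wells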
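Compounds were incubated with enzyme (final 15 nM) for 15 min at room temperature before substrate addition started the reaction. Fluorescence at 525 nm excitation, 598 nm emission was recorded immediately and after 30 minutes.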
BAZ2B block: BAZ2B (human) inhibition; 4.4% of 360,000 active; Potency, µM (titrated, usually from 114 µM), without a hit: at the highest dose activity change, negative = inhibition, hits mostly inhibitors; AlphaScreen BAZ2B-H3K14Ac peptide displacement; Q9UIF8; AID 504333; further: on the % scale 0 is the no-effect control and ±100 the full control effect; nearly all actives have a fitted effect of over 60% in size
Target sequence (Q9UIF8 whole entry, looked up): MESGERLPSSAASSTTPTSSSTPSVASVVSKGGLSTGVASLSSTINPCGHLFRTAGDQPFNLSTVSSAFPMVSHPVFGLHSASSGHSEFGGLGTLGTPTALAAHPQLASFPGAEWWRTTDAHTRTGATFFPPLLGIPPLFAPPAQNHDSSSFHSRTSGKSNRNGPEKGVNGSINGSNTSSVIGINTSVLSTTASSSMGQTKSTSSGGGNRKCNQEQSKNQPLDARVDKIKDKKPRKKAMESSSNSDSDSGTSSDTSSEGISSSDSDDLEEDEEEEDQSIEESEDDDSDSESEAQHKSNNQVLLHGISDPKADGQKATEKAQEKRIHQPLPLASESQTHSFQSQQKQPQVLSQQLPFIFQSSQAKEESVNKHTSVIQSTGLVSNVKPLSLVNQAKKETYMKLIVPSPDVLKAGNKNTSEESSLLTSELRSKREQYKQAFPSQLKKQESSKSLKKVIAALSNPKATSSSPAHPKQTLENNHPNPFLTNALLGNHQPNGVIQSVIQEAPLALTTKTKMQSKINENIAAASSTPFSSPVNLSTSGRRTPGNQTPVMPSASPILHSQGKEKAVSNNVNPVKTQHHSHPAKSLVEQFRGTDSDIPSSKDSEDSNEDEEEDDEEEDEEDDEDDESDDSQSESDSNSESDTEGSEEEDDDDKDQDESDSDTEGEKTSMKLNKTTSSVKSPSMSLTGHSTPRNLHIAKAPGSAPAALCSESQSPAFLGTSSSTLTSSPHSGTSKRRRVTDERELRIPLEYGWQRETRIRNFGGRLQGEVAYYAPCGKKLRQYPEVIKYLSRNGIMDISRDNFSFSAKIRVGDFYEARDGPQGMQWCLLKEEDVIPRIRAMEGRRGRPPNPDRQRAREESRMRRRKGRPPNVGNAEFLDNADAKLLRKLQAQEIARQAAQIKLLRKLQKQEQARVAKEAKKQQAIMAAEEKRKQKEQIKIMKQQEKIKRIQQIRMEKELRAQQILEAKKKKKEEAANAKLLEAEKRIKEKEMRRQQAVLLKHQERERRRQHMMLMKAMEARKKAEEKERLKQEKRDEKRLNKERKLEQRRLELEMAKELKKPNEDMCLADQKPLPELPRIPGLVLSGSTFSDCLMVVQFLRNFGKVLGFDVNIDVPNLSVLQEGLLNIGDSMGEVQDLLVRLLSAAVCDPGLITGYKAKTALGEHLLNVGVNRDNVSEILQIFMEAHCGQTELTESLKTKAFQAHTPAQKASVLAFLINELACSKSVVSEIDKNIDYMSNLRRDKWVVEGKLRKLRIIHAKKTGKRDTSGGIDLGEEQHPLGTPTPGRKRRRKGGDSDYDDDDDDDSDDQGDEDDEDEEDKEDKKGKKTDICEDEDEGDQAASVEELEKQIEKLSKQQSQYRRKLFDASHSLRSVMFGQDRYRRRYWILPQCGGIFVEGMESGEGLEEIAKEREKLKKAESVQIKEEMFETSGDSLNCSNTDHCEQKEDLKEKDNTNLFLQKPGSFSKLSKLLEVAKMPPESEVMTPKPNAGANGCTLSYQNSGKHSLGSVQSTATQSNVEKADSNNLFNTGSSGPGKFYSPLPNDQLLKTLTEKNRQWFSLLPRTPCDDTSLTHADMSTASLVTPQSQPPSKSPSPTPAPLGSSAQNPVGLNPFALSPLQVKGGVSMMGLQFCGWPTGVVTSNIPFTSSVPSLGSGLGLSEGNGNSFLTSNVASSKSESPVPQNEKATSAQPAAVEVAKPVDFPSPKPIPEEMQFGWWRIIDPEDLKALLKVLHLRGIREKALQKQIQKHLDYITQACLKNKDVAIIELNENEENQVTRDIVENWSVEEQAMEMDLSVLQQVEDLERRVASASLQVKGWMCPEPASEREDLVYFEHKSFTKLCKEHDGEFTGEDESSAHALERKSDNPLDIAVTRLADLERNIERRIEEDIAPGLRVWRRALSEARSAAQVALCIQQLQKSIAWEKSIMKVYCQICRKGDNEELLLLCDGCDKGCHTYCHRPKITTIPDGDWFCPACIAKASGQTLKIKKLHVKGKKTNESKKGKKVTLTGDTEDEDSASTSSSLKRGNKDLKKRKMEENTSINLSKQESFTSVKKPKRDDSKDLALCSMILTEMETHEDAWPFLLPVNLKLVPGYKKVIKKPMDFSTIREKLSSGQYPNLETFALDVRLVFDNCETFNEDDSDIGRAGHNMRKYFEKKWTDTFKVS
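In this displacement format the biotinylated H3(5-23) peptide acetylated at Lys14 serves as ligand at 50 nM, with BAZ2B at 50 nM in PBS pH 7.4 containing 0.01% Tween-20. Donor and acceptor beads are 10 ug/mL final.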
G9a inh: G9a (human) methyltransferase inhibition. G9a H3K9 monomethylation, AlphaScreen, 2 h. Potency, µM (top dose mostly 102 µM), for the others: at the highest dose activity, negative = inhibition, actives largely listed as inhibitors. AID 504332. 8.8% of 350,000 active. Q96KQ7; further: on the % scale 0 is the no-effect control and ±100 the full control effect; nearly all actives have a fitted effect of over 75% in size
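Chemiluminescent proximity detection of H3K9 monomethylation, read after 10 min bead incubation in the dark. Reaction: 20 nM G9a, 500 nM biotin-H3K9 peptide, 20 uM SAM cofactor, 2 h, room temperature, following 15 min enzyme-compound preincubation.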
JMJD2A Tudor inh: inhibitors of human JMJD2A Tudor domain. AlphaScreen JMJD2A-Tudor / H3K4me3 peptide binding. Potency, µM (top dose mostly 114 µM), without a hit: at the highest dose activity change, negative = inhibition, usual class: inhibitors. 4.4% of 390,000 active; further: on the % scale 0 is the no-effect control and ±100 the full control effect; nearly all actives have a fitted effect of over 50% in size
Starred values were filed as active, the others as inactive; ? = inconclusive; . = no result given; ! = not active in a repeat; [ ] = remark or other dose. A selection: hits, their analogues and other compounds. The true share with any hit is near 12%. The call rests on the fitted dose curve; in most records, active means well fitted curve in the direction sought with a large enough effect; inconclusive means small, poorly fitted or top-dose-only effect, or another doubt; inactive means no such curve, though single readings can be large; an effect the other way counts as inactive or inconclusive. Potency means the concentration at half of the fitted maximal effect.

SMILES	HP1b chromo inh	Sfp inh	BAZ2B block	G9a inh	JMJD2A Tudor inh
CCc1nc(SCC(=O)NCc2ccco2)c2c3c(sc2n1)CCCC3	29%	8%	-5%	6%[59 µM]	?
CCN(CC)c1cc2c(cc1F)c(=O)c(S(=O)(=O)c1ccc(C)cc1)cn2Cc1ccc(F)cc1	41%	.	2%	0%[59 µM]	5%
CCOC(=O)c1c(NC(=O)COc2ccccc2OCC)sc2c1CC(C)(C)NC2(C)C	-7%	.	-4%	?	-33%
O=C(COc1ccc(Br)cc1)NNC(=S)NCc1ccccc1	9%	23%	-6%	?	-33%
CCOc1ccc(CCNC(=O)COC(=O)c2ccc(C)c([N+](=O)[O-])c2)cc1OCC	14%	2%	-17%	-9%	-12%
COc1cc(/C=C2\N=C(C)OC2=O)cc(OC)c1OC	8%	6%	-4%	32µM*	-9%
Cc1ccc(CNC(=O)c2ccc(-n3cnc4cccnc43)cc2)cc1	44%	.	1%	11%[59 µM]	-15%
CCOc1ccc(NC(=O)CCS(=O)(=O)c2ccc(Br)cc2)cc1	20µM*	0%	35µM*!	45µM*	18µM*
O=C(Nc1ccc(-n2nncc2-c2ccco2)cc1)c1ccc(F)cc1	?	2%	?	50µM*	?
N#Cc1ccc(C(=O)Nc2nnc(-c3cccs3)o2)cc1	15%	8%	50µM*	.	56µM*
Cc1ccc(-n2c(-c3cccnc3)n[nH]c2=S)c(C)c1	10%	6%	4%	1.6µM*	5µM*
FC(F)(F)c1n[nH]c(=S)n1/N=C/c1ccco1	28%	-25%	-8%	3.5µM*	?
CCOc1ccc(C(=O)NCc2nc3cccnc3n2Cc2cccc(OC)c2)cc1	27%[57 µM]	.	-2%	21%[59 µM]	-12%
COc1ccc(C(=O)NC(=S)NNC(=O)[C@H]2C[C@@H]2c2ccccc2)cc1OC	-3%	-4%	0%	45µM*	-25%
O=C(CCN1C(=O)/C(=C\c2ccccc2)SC1=S)N1CCOCC1	27%	10%	-1%	-3%	-12%
CCCCn1c(N)c(N(CCOC)C(=O)COC(=O)COc2ccc(CC)cc2)c(=O)[nH]c1=O	-12%	.	-4%	15%[12.7 µM]	-11%
CC1CCCCN1C(=O)CSc1nnc(-c2ccccc2Cl)o1 (stereo not given)	-10%	.	3%	13µM*	-4%
COc1ccc(N2CCN(C(=O)c3ccc(N(C)S(=O)(=O)c4ccc(C)cc4)cc3)CC2)cc1	?	1%	?	-4%[0.501 µM]	?
COc1cc(/C=C2\SC(=O)NC2=O)ccc1Oc1ccc([N+](=O)[O-])cn1	-15%	79µM*	-38%	-3%[12.7 µM]	-26%
CCOc1ccc(N2C(=O)CC(N(CCc3ccc(S(N)(=O)=O)cc3)C(C)=O)C2=O)cc1 (stereo not given)	2%	8%	-26%	?	-15%
COc1cc(/C=N/O)ccc1OCc1ccccc1Cl	17%	-9%	-22%	-26%	-11%
NS(=O)(=O)c1ccc(CCNC(=O)CNCCc2ccc(C(F)(F)F)cc2)cc1	-7%	-5%	50µM*	-1%	18µM*
CCc1ccccc1NC(=O)c1ccc2c(O)c(S(=O)(=O)c3ccc(OC)cc3)c(=O)[nH]c2c1	-8%	23%	-10%	-1%[59 µM]	20µM*
Cc1ccc(C(=O)c2ccc(C)cc2)cc1	97%	1%	82%	54%	53%
CC[C@@H](C)[C@@H](O)[C@H](C)C(=O)[C@H](C)/C=C(\C)C[C@H](C)[C@@H]1OC(=O)[C@H]1CC	.	-11%	.	.	.
CN1CCN(c2ccc(Cl)cc2NC(=O)CN2C(=O)NC(C)(c3ccccc3)C2=O)CC1 (stereo not given)	27%	.	-22%	45µM*	-22%
CCCCN(C(=O)Cn1nnc2ccccc21)C(C(=O)NCc1ccco1)c1ccncc1 (stereo not given)	41%	50µM*	-2%	?	-17%
O=C(Cc1ccccc1)Nc1ccccc1N1CCOCC1	48%	4%	-7%	0%[0.0925 µM]	4%
